# Measured values published in PubChem BioAssay (EPA / NIEHS).
# Records with an inconclusive call do not appear. Calls of active or inactive are those of the source. How the source made its calls, unless noted: active means hit-call score of the fitted dose curve at least 0.9, where 1 is the maximum; inactive means score below 0.9.
# Columns and labels:
# [1] = ATG_NFI_CIS: Attagene CIS-FACTORIAL HepG2 Assay for human Nuclear Factor I (NFI) (AID 2282989); settings: HepG2 cis-regulatory reporter, NFI response element transcription; actives raise or lower the signal
# Method in brief: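 Reporter transcription driven by endogenous transcription factors in HepG2 cells; 24 h treatment. Quantitation by labelled RT-PCR fragments on capillary electrophoresis, gain- or loss-of-signal relative to DMSO.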
# [2] = molecular target: Myc proto-oncogene protein (Homo sapiens) (UniProt P01106); assay: ATG_Myc_CIS: Attagene CIS-FACTORIAL HepG2 Assay for human Myelocytomatosis (Myc) Proto-Oncogene Transcription Factor (AID 2282990); settings: HepG2, Attagene cis-reporter transcription factor activity; actives raise or lower the signal
# Method in brief: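 Transiently transfected HepG2 cells bearing cis-promoter reporter units for endogenous transcription factors; 24 h exposure. Reporter mRNA measured by RT-PCR, 6-FAM primer extension, HpaI cut and capillary electrophoresis; bidirectional fit relative to DMSO.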
# [3] = ATG_NF_kB_CIS: Attagene CIS-FACTORIAL HepG2 Assay for human Nuclear Factor Kappa B (NF-kB) (AID 2282991); settings: HepG2 Attagene cis-factorial NF-kB reporter mRNA; actives raise or lower the signal
# Method in brief: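 Endogenous transcription factor activity in HepG2 was captured via cis-regulated reporter constructs; after 24 h dosing, reporter mRNA was reverse-transcribed, amplified, fluorescently labelled and sized by capillary electrophoresis, with activity fitted bidirectionally relative to DMSO.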
# [4] = ATG_Oct_MLP_CIS: Attagene CIS-FACTORIAL HepG2 Assay for human Octamer-Binding Transcription Factor (Oct) (AID 2282993); settings: HepG2 Attagene cis-factorial Oct reporter, mRNA; actives raise or lower the signal
# Method in brief: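 Transfected HepG2 cells, 24 h treatment. Reporter mRNA quantified by RT-PCR–capillary electrophoresis; bidirectional fitting against DMSO.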
# [5] = molecular target: Cellular tumor antigen p53 (Homo sapiens) (UniProt P04637); assay: ATG_p53_CIS: Attagene CIS-FACTORIAL HepG2 Assay for human p53 Transcription Factor (AID 2282994); settings: HepG2 p53 cis-element reporter, Attagene mRNA; actives raise or lower the signal
# Method in brief: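 Endogenous p53 activity read in transiently transfected HepG2 from a cis-element-driven reporter transcript after 24 h exposure. RNA reverse-transcribed, PCR-amplified, fluorescently labelled and sized by capillary electrophoresis; gain or loss fitted against DMSO baseline.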
# [6] = molecular target: Peroxisome proliferator-activated receptor gamma (Homo sapiens) (UniProt P37231); assay: ATG_PPARg_TRANS: Attagene TRANS-FACTORIAL HepG2 Assay for human Peroxisome Proliferator-activated Receptor-gamma (PPARg) (AID 2283007; active means hit-call score of the fitted dose curve at least 0.9, where 1 is the maximum)
# Method in brief: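 A TRANS-format multiplexed reporter assay measures activity of an exogenous chimeric NR-Gal4 protein in HepG2 cells. After 24 h of chemical exposure, reporter transcripts are amplified, fluorescently labelled and sized by capillary electrophoresis, with gain of signal scored against DMSO.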
# [7] = molecular target: Nuclear receptor subfamily 1 group I member 2 (Homo sapiens) (UniProt O75469); assay: ATG_PXR_TRANS: Attagene TRANS-FACTORIAL HepG2 Assay for human Pregnane X Receptor (PXR) (AID 2283008; active means hit-call score of the fitted dose curve at least 0.9, where 1 is the maximum)
# Method in brief: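 Transactivation by exogenous PXR–GAL4 fusion measured as reporter transcript induction after 24 h compound treatment of transfected human HepG2 cells. Read-out via RT-PCR and capillary electrophoresis of labelled fragments, fitted upward relative to DMSO.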
# [8] = ATG_NRF2_ARE_CIS: Attagene CIS-FACTORIAL HepG2 Assay for human Nuclear Factor Erythroid 2 Related Factor 2 (NFR2) response to Antioxidant Response Elements (ARE) (AID 2282992); settings: HepG2 Attagene ARE/NRF2 reporter, transcription factor activity; actives raise or lower the signal
# Method in brief: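 Endogenous transcription factor activity read out as reporter transcript levels (RT-PCR plus capillary electrophoresis, fluorescence) in transiently transfected HepG2 cells. Measured at 24 h after dosing; gain or loss of signal fitted versus DMSO.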
# [9] = BSK_3C_TissueFactor: BioMAP Diversity Plus: 3C Assay for Tissue Factor Biomarker Activity (AID 2282997); settings: BioMAP 3C HUVEC, tissue factor biomarker readout; actives raise or lower the signal
# Method in brief: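 In this endothelial system, HUVEC are treated for 24 h and Tissue Factor is assessed by ELISA, normalised to DMSO.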
# [10] = BSK_3C_uPAR: BioMAP Diversity Plus: 3C Assay for Urokinase-type plasminogen activator receptor (uPAR) Biomarker Activity (AID 2282998); settings: BioMAP 3C HUVEC, uPAR biomarker ELISA; actives raise or lower the signal
# Method in brief: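 Readout: ELISA for surface uPAR. System: human umbilical vein endothelial primary cells, 24 h after chemical exposure. Analysis: bidirectional fit, DMSO baseline.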
# [11] = BSK_3C_VCAM1: BioMAP Diversity Plus: 3C Assay for Vascular cell adhesion molecule 1 (VCAM1) Biomarker Activity (AID 2282999); settings: BioMAP 3C HUVEC, VCAM1 ELISA, cytokine-stimulated; actives raise or lower the signal
# Method in brief: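 HUVEC primary cells, 24 h compound exposure; VCAM-1 by ELISA; gain/loss of signal fitted bidirectionally vs DMSO baseline.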
# [12] = BSK_4H_Eotaxin3: BioMAP Diversity Plus: 4H Assay for Eotaxin 3 Biomarker Activity (AID 2283000); settings: primary human endothelial cells (HUVEC); actives raise or lower the signal
# Method in brief: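 ELISA quantitation of CCL26 (Eotaxin-3) protein from chemically dosed human vascular endothelial cells at 24 h; increases and decreases both scored relative to DMSO-treated baseline.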
# [13] = molecular target: human Peroxisome Proliferator-activated Receptor alpha (PPARa), PPARA (gene 5465) (UniProt Q07869); assay: ATG_PPARa_TRANS: Attagene TRANS-FACTORIAL HepG2 Assay for human Peroxisome Proliferator-activated Receptor alpha (PPARa) (AID 2283001; active means hit-call score of the fitted dose curve at least 0.9, where 1 is the maximum;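 on AC50: potency for gain of reporter signal over DMSO so agonist or activator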)
# Method in brief: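 Transient HepG2 transfection, GAL4-UAS reporters, NR-Gal4 chimeras; 24 h compound exposure. Readout: reporter transcripts by RT-PCR, 6-FAM primer extension, HpaI digest, capillary electrophoresis. Positive direction vs DMSO baseline.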
# [14] = molecular target: human Peroxisome Proliferator-activated Receptor delta (PPARd), PPARD (gene 5467) (UniProt Q03181); assay: ATG_PPARd_TRANS: Attagene TRANS-FACTORIAL HepG2 Assay for human Peroxisome Proliferator-activated Receptor delta (PPARd) (AID 2283002; active means hit-call score of the fitted dose curve at least 0.9, where 1 is the maximum)
# Method in brief: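 HepG2 cells transiently transfected with GAL4-UAS multiplexed reporter units driven by exogenous chimeric NR-GAL4 proteins; 24 h compound exposure. Reporter mRNA measured by RT-PCR, 6-FAM primer extension, HpaI digestion and capillary electrophoresis; gain of signal fitted relative to DMSO.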
# [15] = read-out: Intercellular Adhesion Molecule 1 (ICAM1), ICAM1 (gene 3383); assay: BSK_3C_ICAM1: BioMAP Diversity Plus: 3C Assay for Intercellular Adhesion Molecule 1 (ICAM1) Biomarker Activity (AID 2283003); settings: primary human endothelial cells (HUVEC); actives raise or lower the signal
# Method in brief: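 Using DMSO as baseline, bidirectional curve fitting was applied to ICAM-1 ELISA signals from HUVEC in the 3C system, measured 24 h after compound addition.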
# [16] = molecular target: human Retinoic Acid Receptor beta (RARb), RARB (gene 5915) (UniProt P10826); assay: ATG_RARb_TRANS: Attagene TRANS-FACTORIAL HepG2 Assay for human Retinoic Acid Receptor beta (AID 2283004; active means hit-call score of the fitted dose curve at least 0.9, where 1 is the maximum)
# Method in brief: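 Fluorescent capillary-electrophoresis detection of GAL4-UAS reporter mRNA defines the endpoint, with induction over DMSO-treated wells scored as activity. Transiently transfected human hepatoma HepG2 cells expressing exogenous NR–Gal4 proteins are exposed to test chemicals for 24 h.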
# [17] = molecular target: Retinoic acid receptor alpha (Homo sapiens) (UniProt P10276); assay: ATG_RARa_TRANS: Attagene TRANS-FACTORIAL HepG2 Assay for human Retinoic Acid Receptor alpha (RARa) (AID 2283005; active means hit-call score of the fitted dose curve at least 0.9, where 1 is the maximum)
# Method in brief: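 HepG2 transiently transfected with multiplex GAL4-UAS reporter units including a human RARa–GAL4 chimera; 24 h compound exposure. Reporter mRNA quantified by RT-PCR, 6-FAM labeling and capillary electrophoresis; gain of signal versus DMSO.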
# [18] = BSK_3C_Proliferation: Cell Proliferation Assessment in the BioMAP Diversity Plus: 3C Assay (AID 2283006); settings: primary human endothelial cells (HUVEC);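 on AC50: potency may reflect either rise or fall in cell number versus DMSO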
# Method in brief: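 Measured here: sulforhodamine B (0.1%) staining of TCA-fixed sub-confluent umbilical vein endothelial cultures 48 h post-dosing, absorbance 560 nm. DMSO served as negative control and baseline; both signal gain and loss were modelled.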
# [19] = molecular target: human Retinoic Acid Receptor gamma (RARg), RARG (gene 5916) (UniProt P13631); assay: ATG_RARg_TRANS: Attagene TRANS-FACTORIAL HepG2 Assay for human Retinoic Acid Receptor gamma (RARg) (AID 2283009; active means hit-call score of the fitted dose curve at least 0.9, where 1 is the maximum;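 on AC50: AC50 is for reporter induction above DMSO meaning RARg activation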)
# Method in brief: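 Gain-of-signal relative to DMSO is reported from fluorescent capillary electrophoresis of RT-PCR reporter products. These came from HepG2 cells expressing transfected RARg-GAL4 chimeras with UAS reporters, harvested 24 h after dosing.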
# [20] = molecular target: human RAR-related Orphan Receptor beta (RORb), RORB (gene 6096) (UniProt Q92753); assay: ATG_RORb_TRANS: Attagene TRANS-FACTORIAL HepG2 Assay for human RAR-related Orphan Receptor beta (RORb) (AID 2283010; active means hit-call score of the fitted dose curve at least 0.9, where 1 is the maximum;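 on AC50: potency for increased reporter mRNA meaning activation of RORb-Gal4 chimera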)
# Method in brief: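 Multiplexed transcription-factor reporter assay: HepG2 cells transiently carrying NR-Gal4/GAL4-UAS constructs, 24 h treatment, mRNA quantified by RT-PCR plus capillary electrophoresis fluorescence; activity scored as induction over DMSO.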
# human Peroxisome Proliferator-activated Receptor delta (PPARd), PPARD (gene 5467), sequence (Q03181 whole entry, looked up, the tested form may be a part): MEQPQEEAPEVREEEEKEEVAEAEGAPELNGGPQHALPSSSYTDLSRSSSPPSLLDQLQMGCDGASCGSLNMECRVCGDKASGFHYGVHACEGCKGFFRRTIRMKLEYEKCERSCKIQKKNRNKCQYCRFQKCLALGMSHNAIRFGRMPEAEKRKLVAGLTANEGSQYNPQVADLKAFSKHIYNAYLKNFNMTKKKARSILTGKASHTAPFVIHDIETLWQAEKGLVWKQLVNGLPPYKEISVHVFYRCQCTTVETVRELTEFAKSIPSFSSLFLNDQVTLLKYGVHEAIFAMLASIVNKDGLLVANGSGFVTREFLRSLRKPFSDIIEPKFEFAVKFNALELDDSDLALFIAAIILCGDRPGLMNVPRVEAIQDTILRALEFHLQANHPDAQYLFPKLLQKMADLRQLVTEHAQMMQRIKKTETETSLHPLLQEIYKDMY
# human Peroxisome Proliferator-activated Receptor alpha (PPARa), PPARA (gene 5465), sequence (Q07869 whole entry, looked up, the tested form may be a part): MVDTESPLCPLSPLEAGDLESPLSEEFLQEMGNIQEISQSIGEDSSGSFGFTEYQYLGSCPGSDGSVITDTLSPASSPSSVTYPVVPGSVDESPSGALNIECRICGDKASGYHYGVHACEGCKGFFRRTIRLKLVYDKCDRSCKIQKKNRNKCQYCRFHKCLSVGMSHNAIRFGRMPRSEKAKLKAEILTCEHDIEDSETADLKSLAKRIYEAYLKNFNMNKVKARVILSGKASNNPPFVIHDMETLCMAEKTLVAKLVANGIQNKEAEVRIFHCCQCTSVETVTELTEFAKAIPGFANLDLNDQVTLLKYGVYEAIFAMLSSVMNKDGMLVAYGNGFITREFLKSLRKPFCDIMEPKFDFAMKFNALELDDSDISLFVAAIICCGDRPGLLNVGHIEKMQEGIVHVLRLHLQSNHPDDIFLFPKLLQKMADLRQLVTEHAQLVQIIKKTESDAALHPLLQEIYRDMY
# Peroxisome proliferator-activated receptor gamma (Homo sapiens), sequence (P37231 whole entry, looked up, the tested form may be a part): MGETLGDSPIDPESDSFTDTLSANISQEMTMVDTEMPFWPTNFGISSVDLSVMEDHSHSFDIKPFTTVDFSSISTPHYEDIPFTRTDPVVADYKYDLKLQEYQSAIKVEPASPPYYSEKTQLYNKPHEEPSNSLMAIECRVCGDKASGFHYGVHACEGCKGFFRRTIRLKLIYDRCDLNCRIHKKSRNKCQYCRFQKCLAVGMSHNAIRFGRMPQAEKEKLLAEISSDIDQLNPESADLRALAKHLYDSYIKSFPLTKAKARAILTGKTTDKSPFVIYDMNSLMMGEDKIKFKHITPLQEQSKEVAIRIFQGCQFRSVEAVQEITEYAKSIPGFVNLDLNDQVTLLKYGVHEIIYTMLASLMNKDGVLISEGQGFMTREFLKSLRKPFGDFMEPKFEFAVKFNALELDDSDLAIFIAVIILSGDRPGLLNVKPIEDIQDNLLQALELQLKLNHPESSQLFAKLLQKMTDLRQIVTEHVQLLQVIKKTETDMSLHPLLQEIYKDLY
# Cellular tumor antigen p53 (Homo sapiens), sequence (P04637 whole entry, looked up): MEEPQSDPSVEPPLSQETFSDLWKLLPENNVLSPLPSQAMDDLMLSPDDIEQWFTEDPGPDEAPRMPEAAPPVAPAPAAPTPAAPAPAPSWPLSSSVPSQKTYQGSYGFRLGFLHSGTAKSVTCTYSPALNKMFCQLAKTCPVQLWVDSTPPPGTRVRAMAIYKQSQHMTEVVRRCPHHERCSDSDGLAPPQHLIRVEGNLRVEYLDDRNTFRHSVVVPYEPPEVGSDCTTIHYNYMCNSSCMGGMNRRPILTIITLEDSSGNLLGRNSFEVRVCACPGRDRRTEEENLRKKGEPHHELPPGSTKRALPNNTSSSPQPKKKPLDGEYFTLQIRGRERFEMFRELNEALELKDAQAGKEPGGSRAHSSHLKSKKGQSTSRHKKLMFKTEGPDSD
# human RAR-related Orphan Receptor beta (RORb), RORB (gene 6096), sequence (Q92753 whole entry, looked up, the tested form may be a part): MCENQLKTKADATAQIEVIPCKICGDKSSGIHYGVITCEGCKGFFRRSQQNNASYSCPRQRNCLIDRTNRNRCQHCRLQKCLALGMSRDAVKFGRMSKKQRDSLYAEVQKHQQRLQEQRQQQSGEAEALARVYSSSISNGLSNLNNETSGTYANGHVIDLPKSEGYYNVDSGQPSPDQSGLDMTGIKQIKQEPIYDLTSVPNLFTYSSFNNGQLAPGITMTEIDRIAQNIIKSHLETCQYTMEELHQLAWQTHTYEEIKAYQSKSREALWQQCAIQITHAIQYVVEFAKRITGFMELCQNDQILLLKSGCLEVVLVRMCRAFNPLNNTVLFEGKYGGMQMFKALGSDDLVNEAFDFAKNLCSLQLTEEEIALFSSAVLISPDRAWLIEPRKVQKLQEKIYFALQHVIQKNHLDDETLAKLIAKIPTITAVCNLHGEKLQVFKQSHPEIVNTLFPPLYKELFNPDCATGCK
# Nuclear receptor subfamily 1 group I member 2 (Homo sapiens), sequence (O75469 whole entry, looked up, the tested form may be a part): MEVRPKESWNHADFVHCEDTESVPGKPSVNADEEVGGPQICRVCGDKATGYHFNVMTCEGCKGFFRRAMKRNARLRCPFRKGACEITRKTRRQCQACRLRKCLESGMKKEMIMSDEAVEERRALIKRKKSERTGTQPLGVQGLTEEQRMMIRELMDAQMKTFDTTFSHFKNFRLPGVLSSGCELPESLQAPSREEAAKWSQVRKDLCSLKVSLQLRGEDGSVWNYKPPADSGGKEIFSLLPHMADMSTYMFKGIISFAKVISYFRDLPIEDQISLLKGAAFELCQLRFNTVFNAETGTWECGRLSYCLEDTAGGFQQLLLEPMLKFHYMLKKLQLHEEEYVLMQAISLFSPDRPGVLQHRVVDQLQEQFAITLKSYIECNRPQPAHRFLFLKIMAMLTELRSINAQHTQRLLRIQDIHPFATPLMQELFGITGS
# Myc proto-oncogene protein (Homo sapiens), sequence (P01106 whole entry, looked up): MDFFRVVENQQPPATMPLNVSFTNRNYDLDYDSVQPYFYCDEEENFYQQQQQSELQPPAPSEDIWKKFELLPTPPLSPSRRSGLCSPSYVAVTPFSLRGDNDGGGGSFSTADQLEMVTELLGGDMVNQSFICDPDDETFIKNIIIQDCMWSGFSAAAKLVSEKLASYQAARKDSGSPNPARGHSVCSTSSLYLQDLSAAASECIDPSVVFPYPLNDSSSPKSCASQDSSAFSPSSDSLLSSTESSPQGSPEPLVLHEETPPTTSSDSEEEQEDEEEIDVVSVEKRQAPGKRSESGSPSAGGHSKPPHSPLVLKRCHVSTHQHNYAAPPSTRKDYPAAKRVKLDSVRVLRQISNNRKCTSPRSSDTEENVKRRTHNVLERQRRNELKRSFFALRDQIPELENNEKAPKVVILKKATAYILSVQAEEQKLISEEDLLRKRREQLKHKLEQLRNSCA
# human Retinoic Acid Receptor gamma (RARg), RARG (gene 5916), sequence (P13631 whole entry, looked up, the tested form may be a part): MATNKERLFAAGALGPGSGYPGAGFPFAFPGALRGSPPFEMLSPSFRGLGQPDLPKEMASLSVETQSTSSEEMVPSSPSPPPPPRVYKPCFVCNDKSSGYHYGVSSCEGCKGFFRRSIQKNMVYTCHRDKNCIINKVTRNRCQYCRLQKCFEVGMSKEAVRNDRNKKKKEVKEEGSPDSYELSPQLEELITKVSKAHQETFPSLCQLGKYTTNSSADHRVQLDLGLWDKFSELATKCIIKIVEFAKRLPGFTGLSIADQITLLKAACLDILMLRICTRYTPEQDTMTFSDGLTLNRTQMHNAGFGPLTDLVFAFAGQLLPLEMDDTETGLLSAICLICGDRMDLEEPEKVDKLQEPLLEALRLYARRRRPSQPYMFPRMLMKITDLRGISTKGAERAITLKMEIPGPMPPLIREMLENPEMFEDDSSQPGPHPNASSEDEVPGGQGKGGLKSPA
# Retinoic acid receptor alpha (Homo sapiens), sequence (P10276 whole entry, looked up, the tested form may be a part): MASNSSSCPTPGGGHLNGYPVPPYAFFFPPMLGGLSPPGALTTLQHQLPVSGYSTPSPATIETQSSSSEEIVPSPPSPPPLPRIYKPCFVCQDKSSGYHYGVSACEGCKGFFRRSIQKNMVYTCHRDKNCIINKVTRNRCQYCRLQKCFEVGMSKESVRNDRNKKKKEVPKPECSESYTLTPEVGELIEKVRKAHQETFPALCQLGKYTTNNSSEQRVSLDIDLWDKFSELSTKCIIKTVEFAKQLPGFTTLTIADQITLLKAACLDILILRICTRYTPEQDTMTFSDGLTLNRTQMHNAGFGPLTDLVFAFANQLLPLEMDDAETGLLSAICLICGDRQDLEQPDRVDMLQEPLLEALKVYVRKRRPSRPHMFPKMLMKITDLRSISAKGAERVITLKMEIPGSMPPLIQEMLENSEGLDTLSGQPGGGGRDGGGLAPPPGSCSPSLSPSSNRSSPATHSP
# human Retinoic Acid Receptor beta (RARb), RARB (gene 5915), sequence (P10826 whole entry, looked up, the tested form may be a part): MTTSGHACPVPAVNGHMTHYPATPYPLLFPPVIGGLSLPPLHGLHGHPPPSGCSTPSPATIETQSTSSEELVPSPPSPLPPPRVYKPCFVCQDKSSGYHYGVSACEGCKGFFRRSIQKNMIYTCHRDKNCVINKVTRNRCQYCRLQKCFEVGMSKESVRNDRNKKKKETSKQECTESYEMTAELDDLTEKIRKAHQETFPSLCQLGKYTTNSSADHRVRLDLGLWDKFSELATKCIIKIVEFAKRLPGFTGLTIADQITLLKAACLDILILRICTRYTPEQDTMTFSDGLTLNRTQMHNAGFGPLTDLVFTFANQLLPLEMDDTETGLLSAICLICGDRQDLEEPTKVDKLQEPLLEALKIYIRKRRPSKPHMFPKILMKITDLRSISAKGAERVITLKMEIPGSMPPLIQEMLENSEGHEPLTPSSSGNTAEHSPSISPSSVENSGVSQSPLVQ
structure (smiles),measurement,setting,value
CCOC(=O)CP(=O)(OCC)OCC,outcome,[1],inactive
same,outcome,[2],inactive
same,outcome,[3],inactive
same,outcome,[4],inactive
same,outcome,[5],inactive
same,outcome,[6],inactive
same,outcome,[7],inactive
CCC(C)(C)c1ccc(O)c(C(C)(C)CC)c1,outcome,[1],inactive
same,outcome,[3],inactive
same,AC50,[8],11.1 µM (active)
same,outcome,[4],inactive
same,outcome,[5],inactive
same,AC50,[9],12 µM (active)
same,AC50,[10],8.8 µM (active)
same,AC50,[11],11.5 µM (active)
same,AC50,[12],11.1 µM (active)
same,AC50,[13],55.2 µM (active)
same,AC50,[14],52 µM (active)
same,AC50,[15],12.4 µM (active)
same,outcome,[16],inactive
same,outcome,[17],inactive
same,AC50,[18],8.85 µM (active)
same,AC50,[6],33.4 µM (active)
same,AC50,[7],12.6 µM (active)
same,AC50,[19],27.4 µM (active)
same,AC50,[20],27.3 µM (active)
C[C@@H](Oc1ccc(Cl)cc1Cl)C(=O)O,outcome,[1],inactive
same,outcome,[2],inactive
same,outcome,[3],inactive
same,outcome,[4],inactive
same,outcome,[5],inactive
same,outcome,[13],inactive
same,AC50,[6],49.4 µM (active)
same,outcome,[19],inactive
CCOP(=O)(CN(CCO)CCO)OCC,outcome,[1],inactive
same,outcome,[2],inactive
same,outcome,[3],inactive
same,outcome,[4],inactive
same,outcome,[5],inactive
same,outcome,[14],inactive
same,outcome,[17],inactive
same,outcome,[6],inactive
same,outcome,[19],inactive
same,outcome,[20],inactive
Nc1ccc(N=Nc2ccc(-c3ccc(N=Nc4c(S(=O)(=O)O)cc5cc(S(=O)(=O)O)c(N=Nc6ccccc6)c(O)c5c4N)cc3)cc2)c(N)c1,outcome,[1],inactive
same,outcome,[3],inactive
same,outcome,[8],inactive
same,outcome,[4],inactive
same,outcome,[5],inactive
same,outcome,[13],inactive
same,outcome,[14],inactive
same,outcome,[17],inactive
same,outcome,[6],inactive
same,outcome,[7],inactive
COC(=O)c1sccc1S(=O)(=O)NC(=O)Nc1nc(C)nc(OC)n1,outcome,[1],inactive
same,outcome,[3],inactive
same,outcome,[8],inactive
same,outcome,[4],inactive
same,outcome,[5],inactive
same,outcome,[9],inactive
same,outcome,[10],inactive
same,outcome,[11],inactive
same,outcome,[14],inactive
same,outcome,[15],inactive
same,outcome,[18],inactive
same,outcome,[7],inactive
O=C(c1ccccc1)C(Cl)Cl,AC50,[1],25.1 µM (active)
same,AC50,[3],25.9 µM (active)
same,outcome,[8],inactive
same,AC50,[4],25.3 µM (active)
same,outcome,[5],inactive
same,outcome,[13],inactive
same,outcome,[6],inactive
same,outcome,[7],inactive
same,outcome,[19],inactive
same,outcome,[20],inactive
